Reference: PubChem BioAssay (NCATS)
Records with an inconclusive call do not appear. The source made the active and inactive calls. Calls follow the shape of the dose curve; as a rule, active = well fitted inhibition curve with a large enough effect; inconclusive = small, poorly fitted or top-dose-only effect; inactive = no such curve, though single readings can be large or run the other way. Residues, ends and D or L forms follow the SMILES beside them. *: point of attachment. Cbz = O=C(OCc1ccccc1)*
Potency is read from the fitted curve at half-maximal effect.

Experiment: BET inhibitor-based combinations targeting novel dependencies in MECOM-rearranged (r) AML: UCSD-AML1 cell line (AID 2202235); also: nearly all actives have a fitted effect of over 40% in size;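 as to viability (% of control): plate controls were DMSO vehicle wells for no effect and blank wells for full effect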
Details: UCSD-AML1 AML cells viability, CellTiter-Glo, 48 h; series mostly up to 46 µM; viability (% of control): at the top concentration
From the text: Ecotropic viral insertion site 1 (EVI1) is located on chromosome 3q26.2 as part of the MECOM (MDS and EVI1 complex) locus. Under normal hematopoiesis, EVI1 is a regulator of hematopoietic stem cell maintenance and self-renewal and EVI1 levels decrease as the cells differentiate. In approximately 5-10% of de novo acute myeloid leukemia (AML) EVI1 is aberrantly expressed, including Chromosomal inv(3)(q21;q26.2) or t(3;3)(q21;q26.2) alterations (MECOM-r) that account for about 50% of AML with EVI1 overexpression 31. AMLs with high levels of EVI1 have a poor prognosis and an overall survival time averaging between 10-14 months. EVI1 overexpression confers resistance in leukemia cells, highlighting the need to develop new targeted therapies for EVI1 overexpressing AMLs. Here, we performed an unbiased chemical drug screening by evaluating the single agent activity of a collection of 2,480 oncology-focused, approved and investigational drugs (NCATS Mechanism Interrogation Plates, MIPE v5.0) against a panel of seven AML cell lines. These included four MECOM-r cell-lines (AML-191, AML-194, UCSD-AML1 and HNT-34) and three non-MECOM-r AMLs (MV4-11, OCI-AML3 and SET-2). Exploiting the mechanistic redundancy built in the library, we identified target-level sensitivities in MECOM-r AML cells and relative activity as compared to other AML subtypes.
A collection of 2480 mechanistically annotated dugs (MIPE v5.0) was used to screen four 3q26.2 rearranged AML cell lines and three non-3q26.2 rearranged AML cell lines. This library purposely exploits redundancy by including multiple inhibitors of key onco-targets, while simultaneously encompassing mechanistic diversity, targeting more than 800 distinct mechanisms of action. Briefly, cells were seeded in 5 uL of growth media using a Multidrop Combi dispenser into 1536 well white polystyrene tissue culture treated plates (Corning) at a density of 500cells/well. For each cell-line, for each of the 2480 drugs in MIPE v5.0 library, an 11-point dose curve was generated via a 1536 pin-tool. Plates were incubated for 48 hr at standard incubator conditions, covered by a stainless steel gasketed lid to prevent evaporation. Cell viability was determined by luminescence based, Cell Titer Glo assay (Promega). In detail, 3 uL of Cell Titer Glo were added to each well and plates were incubated at room temperature for 15 min with a stainless-steel lid in place. Luminescence readings were taken using a Viewlux (PerkinElmer) with a 2 s exposure time per plate. Compound dose-response curves were normalized to DMSO and empty well controls on each plate. Quantitative drug activity data from dose-response curves was determined utilizing area Under the Curve (AUC) and Z-transformed AUC (Z-AUC, a mean-centering transformation applied to each individual cell-line screened).
For `CCOC(=O)[C@H](CCc1ccccc1)N[C@@H](C)C(=O)N1[C@H](C(=O)O)C[C@@H]2CCC[C@@H]21`, the “viability (% of control)” value was 118% (inactive). For `CC(C)[C@H](C(=O)Nc1ccc(C(=O)NO)cc1)c1ccccc1`, the Potency was 833 nM (active). With `O=[N+]([O-])c1ccc(-c2nc(-c3ccc(F)cc3)c(-c3ccncc3)[nH]2)cc1` the “viability (% of control)” value was 93.4% (inactive). For `CC(=O)c1c(C)c2cnc(Nc3ccc(N4CCNCC4)cn3)nc2n(C2CCCC2)c1=O`, the Potency was 13200 nM (active). In the case of `COc1ccc(C2CNC(=O)C2)cc1OC1CCCC1` (stereo not given), the “viability (% of control)” value is reported as 115% (inactive). In the case of `CN1CCN(c2ccc(C(=O)Nc3n[nH]c4ccc(Cc5cc(F)cc(F)c5)cc34)c(NC3CCOCC3)c2)CC1`, the Potency is reported as 3320 nM (active). In the case of `O=C1CCc2cc(OCCCCc3nnnn3C3CCCCC3)ccc2N1`, the “viability (% of control)” value is reported as 104% (inactive). With `Cc1n[nH]c(C)c1Cc1sc2c(c1C(=O)N1C[C@H](O)CO1)c(=O)n(C)c(=O)n2CC(C)C` the “viability (% of control)” value was 98.6% (inactive). In the case of `S=P(N1CC1)(N1CC1)N1CC1`, the “viability (% of control)” value is reported as 111% (inactive). For `CCOC(CN1C(=O)[C@](CC(=O)Nc2ccc(C)cc2)(NC(=O)Nc2ccc(C)cc2)c2ccccc21)OCC`, the “viability (% of control)” value was 105% (inactive). For `O=C(Nc1nc2cccc(-c3ccc(CN4CCS(=O)(=O)CC4)cc3)n2n1)C1CC1`, the Potency was 5900 nM (active). For `CCCCCCCCCCCCc1ccc(S(=O)(=O)Nc2nncs2)cc1`, the “viability (% of control)” value was 97.7% (inactive). In the case of `CCOC(=O)N1CCN(/[N+]([O-])=N/Oc2ccc([N+](=O)[O-])cc2[N+](=O)[O-])CC1`, the Potency is reported as 2950 nM (active). With `CCN(CCO)CCCC(C)Nc1ccnc2cc(Cl)ccc12` (stereo not given) the viability (% of control) was 97.7% [at 5.12 µM] (inactive). With `O=P(O)(O)C(O)(Cc1cccnc1)P(=O)(O)O` the “viability (% of control)” value was 118% (inactive). In the case of `C[C@@H](NC(=O)c1ncnc(N)c1Cl)c1ncc(C(=O)Nc2cc(C(F)(F)F)c(Cl)cn2)s1`, the Potency is reported as 8330 nM (active). For `O=C(O)c1ccc2cc(-c3ccc(O)c(C45CC6CC(CC(C6)C4)C5)c3)ccc2c1`, the Potency was 934 nM (active). In the case of `CC[C@]1(O)CC2CN(CCc3c([nH]c4ccccc34)[C@@](C(=O)OC)(c3cc4c(cc3OC)N(C)[C@H]3[C@@](O)(C(=O)OC)[C@H](OC(C)=O)[C@]5(CC)C=CCN6CC[C@]43[C@@H]65)C2)C1` (stereo not given in full), the Potency is reported as 263 nM (active). For `O=C(Nc1cccnn1)N1CCC(=Cc2cccc(Oc3ccc(C(F)(F)F)cn3)c2)CC1`, the “viability (% of control)” value was 105% (inactive). In the case of `CC(Nc1ncnc2nc[nH]c12)c1cc2cccc(Cl)c2c(=O)n1-c1ccccc1` (stereo not given), the Potency is reported as 3720 nM (active). With `COc1cccc(-c2cc(=O)c3ccccc3o2)c1N` the “viability (% of control)” value was 119% (inactive). With `CC(=O)O[C@]1(C(C)=O)CC[C@H]2[C@@H]3C=C(C)C4=CC(=O)CC[C@]4(C)[C@H]3CC[C@@]21C` the “viability (% of control)” value was 101% (inactive). For `CCCCCN(CCC12CC3CC(CC(C3)C1)C2)C(=O)NCCCc1ccncc1`, the Potency was 14800 nM (active). For `COc1ccc2cc(OCC3(C(=O)O)CN(C(=O)c4ccc(F)cc4)C3)ccc2c1`, the “viability (% of control)” value was 103% (inactive). In the case of `Nc1[nH]c(=O)ncc1F`, the “viability (% of control)” value is reported as 101% (inactive). For `CC(C)c1cc(CNc2nc(Nc3cc(C4CC4)[nH]n3)cc(N3CCN(C)CC3)n2)on1`, the Potency was 742 nM (active). For `CN(C)c1ccc(C(=C2C=CC(=[N+](C)C)C=C2)c2ccc(N(C)C)cc2)cc1`, the Potency was 1050 nM (active). In the case of `NCCc1cnc[nH]1`, the “viability (% of control)” value is reported as 99.7% (inactive). In the case of `CC1COc2c(N3CCN(C)CC3)c(F)cc3c(=O)c(C(=O)O)cn1c23` (stereo not given), the “viability (% of control)” value is reported as 109% (inactive). In the case of `CCCCNc1cc(C(=O)O)cc(S(N)(=O)=O)c1Oc1ccccc1`, the “viability (% of control)” value is reported as 110% (inactive). For `COc1ccc2[nH]c(S(=O)Cc3ncc(C)c(OC)c3C)nc2n1` (stereo not given), the “viability (% of control)” value was 89% (inactive). In the case of `CN(C)CCOC(c1ccccc1)c1ccccc1`, the “viability (% of control)” value is reported as 112% (inactive). For `c1cc(OCCN2CCCCC2)cc(-c2n[nH]c3ccc(-c4ncn[nH]4)cc23)c1`, the Potency was 13200 nM (active). In the case of `CC12CC3CC(C)(C1)CC(N)(C3)C2`, the “viability (% of control)” value is reported as 108% (inactive). In the case of `CCN(CC)CCOc1ccc(Cc2ccccc2)cc1`, the “viability (% of control)” value is reported as 98.2% (inactive). For `CC(C)C[C@@H](C=O)NC(=O)[C@H](CC(C)C)NC(=O)[C@H](CC(C)C)NC(=O)OCc1ccccc1` (Cbz-Leu-Leu-Leu-aldehyde), the Potency was 2950 nM (active). With `Cc1cc(O)c(-c2ccc([C@@H](C)CN(C)C)cc2)c2c1[nH]c(=O)c1sccc12` the Potency was 93.4 nM (active). In the case of `Nc1ccn([C@@H]2O[C@H](CO)[C@@H](O)C2(F)F)c(=O)n1`, the Potency is reported as 18.6 nM (active). For `O=[N+]([O-])c1cn2c(n1)OC[C@@H](OCc1ccc(OC(F)(F)F)cc1)C2`, the “viability (% of control)” value was 107% (inactive). In the case of `O=C(/C=C/N1C[C@H]2C[C@@H]1CN2c1ccccn1)c1ccccc1O`, the “viability (% of control)” value is reported as 82.4% (inactive).
